A selection: hits, their analogues and other compounds. The true share with any hit is near 2.6%.
PME-1 Maybridge: inhibitors of human PME-1 in Maybridge library; recombinant PME-1, FP-Rh probe fluorescence polarization; inhibition, % at 9 µM; 16,000 compounds, 0.5% hits; in the data active = inhibition above about 30%
S1P1 agonist: S1P1 (human) receptor agonism; S1P1 agonist cell-based reporter assay; activation, % at 4.5 µM; 16,000 compounds, 1.5% hits; AID 1044; in the data active = activation above about 80%
KOR antag MB: antagonists of human kappa opioid receptor OPRK1, Maybridge library; AID 652031; OPRK1 cells, antagonist mode, fluorescence readout; P41145; inhibition, % at 9 µM; 16,000 compounds, 0.4% hits; in the data active = inhibition above about 50%
Target sequence (P41145 whole entry, looked up): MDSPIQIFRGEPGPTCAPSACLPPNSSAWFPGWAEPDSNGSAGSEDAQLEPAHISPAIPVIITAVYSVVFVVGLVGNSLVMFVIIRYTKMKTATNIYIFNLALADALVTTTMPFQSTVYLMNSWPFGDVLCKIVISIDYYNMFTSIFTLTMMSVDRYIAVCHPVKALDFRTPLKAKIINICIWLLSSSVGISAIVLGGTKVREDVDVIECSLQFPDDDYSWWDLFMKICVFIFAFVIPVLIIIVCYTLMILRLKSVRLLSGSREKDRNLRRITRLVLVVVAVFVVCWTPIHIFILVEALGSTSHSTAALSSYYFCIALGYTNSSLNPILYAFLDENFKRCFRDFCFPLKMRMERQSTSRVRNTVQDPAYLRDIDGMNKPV
TLR4-MyD88 inh: inhibitors of human TLR4-MyD88 binding; Cell-based TLR4-MyD88 binding inhibition assay; inhibition, % at 10 µM; 16,000 compounds, 0.06% hits; AID 811; in the data active = inhibition above about 45%
NOTCH ag: NOTCH pathway agonism; NOTCH signaling luciferase reporter cells, luminescence; activation, % at 2.5 µM; 15,000 compounds, 0.4% hits; in the data active = activation above about 2.2%
An asterisk follows results filed as active; · = no result given.

SMILES	PME-1 Maybridge	S1P1 agonist	KOR antag MB	TLR4-MyD88 inh	NOTCH ag
Cc1ccc(S(=O)(=O)NC(=O)N2CCCN(c3ncccc3[N+](=O)[O-])CC2)cc1	1.9	6.1	9.0	8.4	0.3
C#CC(/C=C/C)OC(=O)c1ccccc1C(=O)O (configuration not stated)	-1.1	-1.8	31.8	-6.5	-0.7
CN(C)C(=O)/C=C/c1ccccc1	4.9	-7.9	20.2	1.4	0.2
Cn1c(=O)c2c(NCc3ccccc3)cc(=O)n(C)c2n(C)c1=O	-0.5	-37.3	16.6	-9.8	8.5*
Cc1noc(-c2ccccc2)c1NC(=O)Nc1cc(C2CC2)nn1C	1.3	5.2	7.1	4.9	-0.9
CCOC(=O)COc1nc(-c2cccs2)cc(-c2ccco2)c1C#N	-10.0	-16.0	-26.0	1.4	-0.3
O=c1c(=NO)c(=O)c2ccccc12	4.5	1.9	6.4	-8.6	2.3*
CC(CCC(C)OC(=O)c1ccccc1C(=O)O)OC(=O)c1ccccc1C(=O)O (configuration not stated)	10.0	10.7	59.7*	2.4	-0.2
O=C(CO/N=C/c1ccc(Cl)cc1Cl)NNC(=S)Nc1cc(Cl)ccc1Cl	7.9	85.8*	9.0	0.1	0.5
Cc1noc(C)c1C(=O)Nc1ccc(Cl)cc1	7.9	4.0	13.1	2.4	0.3
Brc1ccc(-c2csc(Nc3ccncc3)n2)cc1	-1.4	65.3	68.2*	23.5	0.2
Cc1cc(C(=O)NNC(=O)CSCc2cccc3ccccc23)no1	4.1	-10.0	11.1	-9.0	2.8*
CC(=O)C1C(=O)C=C(/C=C/c2ccccc2)CC1c1ccccc1 (configuration not stated)	0.3	99.4*	18.9	-5.2	-0.1
FC(F)(F)c1cccc(-c2csc(-c3ccc(-n4cncn4)nc3)n2)c1	2.3	-1.2	-2.7	0.4	-0.7
CC1CC(NC(=S)NCCO)CC(C)(C)C1 (configuration not stated)	-13.7	1.1	-13.7	2.8	1.4
COC(=O)c1cnc(Sc2ccc(Cl)cc2)nc1C(F)(F)F	2.8	15.2	20.5	-21.8	-1.2
CC(C)CNC(=O)[C@H](C)NC(=O)c1ccc(Cl)cc1Cl	-2.8	-22.6	-5.5	-7.3	-0.3
Cc1c(C(=O)Cn2ccnc2)sc2ccc(Cl)cc12	-5.0	104.3*	-13.9	2.2	-0.1
FC(F)(F)c1cnc(NCCCNC(=S)Nc2cccnc2)c(Cl)c1	5.5	24.4	14.5	-0.2	2.8*
CCC(=O)Nc1cccc2c(NC(=O)CC)cccc12	-3.0	82.3*	6.6	12.3	-0.7
O=C(O)CCSC1CC(=O)N(c2ccccc2)C1=O (configuration not stated)	-2.1	-13.3	19.1	-2.8	-0.8
COc1ccc(-c2nc3cc(C)c(C)cc3[nH]2)cc1	1.2	-23.0	41.9	-1.6	-1.4
CCN(CC)c1ccc(/C=C/c2ccc([N+](=O)[O-])cc2C#N)cc1	-2.0	104.0*	68.8*	7.4	-0.1
COC(=O)C1=C(N)CC(c2ccccc2)S1 (configuration not stated)	-4.3	2.5	3.3	8.3	-0.2
O=S(=O)(Nc1ccccc1C(F)(F)F)c1ccc(-c2ccccn2)s1	22.0	15.0	21.6	2.8	·
SMILES	PME-1 Maybridge	S1P1 agonist	KOR antag MB	TLR4-MyD88 inh	NOTCH ag
N/C(=N\OC(=O)c1c(F)cccc1F)c1cccc(-n2cccc2)c1	-6.7	95.0*	5.2	2.1	-0.3
FC(F)(F)c1cnc(NCc2cccnc2)c(Cl)c1	0.5	10.8	-12.7	-7.8	0.4
O=C(Nc1ccc([N+](=O)[O-])cc1)Nc1csc(-c2cccnc2)n1	-72.9	10.6	51.8*	9.4	-0.9
O/N=C/C1=C(Cl)c2cc(Cl)ccc2OC1	-3.2	5.9	-9.1	-0.9	-0.5
CCOC(=O)c1cnc(SCc2ccc(Cl)cc2)nc1C(F)(F)F	3.8	80.6*	4.2	-1.0	-0.6
N#Cc1c(S/C=C(\O)c2cc3ccccc3o2)nc2c(c1C(F)(F)F)CCCC2	-1.9	22.4	77.0*	6.1	0.5
CSc1cccc(OC(F)(F)F)c1NC(=O)C(C)(C)C	1.1	-3.4	-3.0	4.2	-0.1
Cc1cc(/C=N\NC(=O)CCc2ccc(O)cc2)c2c(C)ccc(C(C)C)cc1-2	49.3*	-23.8	-16.9	-4.7	0.0
Cc1cc2nnc(/C(N)=N/O)c(C)n2n1	1.5	-2.4	6.3	3.3	-0.5
CSc1nc(N)nc(-c2cccs2)n1	-0.2	-33.8	5.0	6.5	-0.1
O=C(NC(=O)N1CCOCC1)c1ccc([N+](=O)[O-])s1	-1.6	89.0*	2.9	14.0	-1.2
Cn1nc(-c2ccccc2)cc1NC(=O)Nc1cccs1	31.7*	-11.7	7.5	-1.8	-0.1
CCOC(=O)c1sc(COc2cccc(Cl)c2)nc1C	-0.1	90.8*	2.9	-1.3	-0.7
COC(=O)c1cc(NC(=S)NC(=O)c2ccccc2)ccc1N1CCOCC1	0.9	88.0*	9.2	6.3	-0.5
CCOC(=O)c1sc(SCc2ccc(Cl)cc2)nc1C	0.3	76.9	1.2	4.5	-0.5
CCN(CC)c1ccc(C#N)cc1	5.3	-2.6	-3.5	-7.7	0.1
N#Cc1cccnc1NNC(=O)CC1(CC(=O)O)CCCC1	0.1	9.5	2.3	6.0	-0.4
N#CCSC1=CC(=O)CC(c2ccccc2)S1 (configuration not stated)	1.5	90.5*	-40.3	3.7	-0.2
O=C(O)COCC(=O)N1CCCN(c2ccc(C(F)(F)F)cn2)CC1	1.2	-0.1	10.2	1.6	-0.6
O=[N+]([O-])c1ccc(N2CCc3ccccc32)cc1	9.4	44.6	64.6*	24.4	0.9
COc1ccc(C(=O)NC(=Nc2c(C)cccc2C)SC)cc1	-6.9	101.1*	2.0	3.1	-0.6
O=C1NCCN1CCNS(=O)(=O)c1ccc(S(=O)(=O)c2ccccc2)s1	3.6	83.5*	-0.2	16.5	-1.0

Assay outcomes (PubChem BioAssay)
